Measurements as given in the supplement of paper PMC12636033.
± gives the standard deviation of the averaged measurements. Whole data set: some 33,000 sequences, median “E-score (rank enrichment, -0.5 to 0.5)” near -0.0043, cut for the highest 2% near 0.24. What follows is part of a selection rich in the highest values, with near analogues and random picks from the rest.

These sequences were tested on 2Sp-muMax20 (muMax20 with two 2,6-bis(methyl)pyridine Cys staples) (assay: PBM 8-mer E-score (E-score (rank enrichment, -0.5 to 0.5)); higher = stronger preferential binding).
Procedure: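 Protein binding microarray (universal PBM chip covering all 10-mers in fixed probe flanks) with chemically synthesized human Max(13-93) bHLH-LZ analogs (not full-length Max) bearing noncanonical residues (hArg, Tha, Aib, Nle at 65) and aromatic Cys staples. Read-out per 8-mer (and its reverse complement): E-score (rank-based enrichment, -0.5 to 0.5) and Z-score of median probe intensity.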

Sequence	PBM 8-mer E-score
TGGGGGAA	0.0001 ± 0.016
ACATCACT	0.176 ± 0.046
ACTGTGGC	-0.025 ± 0.13
CGCCCCCA	-0.198 ± 0.069
AGACAATA	0.268 ± 0.026
CGGAATTC	-0.121 ± 0.019
CATGTTAA	0.191 ± 0.048
ATCAATGG	0.0872 ± 0.022
ATGATAGA	0.079 ± 0.01
CGGGGACA	-0.0692 ± 0.1
TAATATTA	0.343 ± 0.044
GTATAGAC	0.121 ± 0.0088
TACTATAA	0.261 ± 0.011
ACTACACG	0.134 ± 0.1
GACATCTC	-0.202 ± 0.052
CACATATC	0.223 ± 0.019
CATCTAGC	0.114 ± 0.045
CCATTGTA	0.214 ± 0.022
ACAAGCAC	-0.115 ± 0.13
CGAATCAG	-0.0839 ± 0.076
CATAATGA	0.1647 ± 0.0015
GGCATGCA	0.0431 ± 0.062
ACCTACAG	0.0593 ± 0.044
CAATTGGC	0.244 ± 0.016
TACTAGTA	0.25 ± 0.055

Sequence	PBM 8-mer E-score
AGACATAC	-0.0281 ± 0.088
AGCTTATA	0.249 ± 0.15
ACGTGATG	0.244 ± 0.0044
GAGCTCAC	0.0534 ± 0.12
ATGCATAA	0.114 ± 0.045
ACGAAAAG	0.0249 ± 0.0051
AACATGTT	0.304 ± 0.043
GGCACTGA	-0.138 ± 0.064
GCATGCGA	0.3 ± 0.012
CCCAACAC	0.00365 ± 0.023
AGGGGTTA	0.124 ± 0.052
CACAAGGG	-0.0596 ± 0.022
GCCGTTCC	-0.21 ± 0.089
AACCGTAA	0.0404 ± 0.047
CGACATCG	-0.164 ± 0.033
AATTGGGG	0.228 ± 0.06
TGCGCGCA	0.1734 ± 0.0016
ATATTGTC	0.121 ± 0.03
ATTTGAAG	0.0351 ± 0.054
ATAATTGA	0.2552 ± 0.0018
ACCCACGC	0.138 ± 0.023
AATCTATA	0.147 ± 0.091
CCGAAACG	-0.122 ± 0.032
AATTGGGT	0.2483 ± 0.0021
CATGCATC	0.081 ± 0.025

Sequence	PBM 8-mer E-score
CGACACTC	-0.159 ± 0.094
ATAGCTAC	0.204 ± 0.0011
ACATACGC	0.0353 ± 0.028
CTATGATA	0.0216 ± 0.058
AATGCATA	0.16 ± 0.074
GCCACCCA	-0.126 ± 0.068
AATACAGA	0.00182 ± 0.094
TACGAGAA	0.0414 ± 0.0095
GGCCCCAC	0.0799 ± 0.062
ATAATTAG	0.289 ± 0.006
ACAGAGAA	0.129 ± 0.14
ACATATCA	0.299 ± 0.0056
AATCACAA	0.144 ± 0.036
ACGAAGAA	0.16 ± 0.06
AGAGTTGC	-0.124 ± 0.013
AAAACGGC	0.295 ± 0.024
CCCCACAG	-0.0544 ± 0.039
AGTAGGGC	0.0658 ± 0.099
ATATCCTA	0.0987 ± 0.0053
AGCCGGTG	-0.254 ± 0.045
CGGAAGAC	-0.286 ± 0.011
ATCTACTG	0.0117 ± 0.033
CTATAGTC	0.0602 ± 0.045
CAGGATCC	0.0142 ± 0.1
CACTATAC	0.25 ± 0.013

Sequence	PBM 8-mer E-score
CGACATGC	0.0468 ± 0.0062
GTCTAGTA	0.246 ± 0.021
GTTCTCTA	-0.185 ± 0.098
CACGATCG	-0.0926 ± 0.084
ACGTCAGT	-0.191 ± 0.0086
AAAATAAA	0.103 ± 0.018
TAGGATAA	0.0706 ± 0.063
ACCTCCCA	-0.071 ± 0.0025
CATATATC	0.232 ± 0.0054
ACGGGGCG	0.0718 ± 0.047
AGATGTAT	0.167 ± 0.023
ACACACAA	0.0759 ± 0.063
AGTACAAA	0.134 ± 0.1
CGGCGGAG	-0.149 ± 0.039
ATTATAAA	0.263 ± 0.069
TAACGACA	0.087 ± 0.0014
CGGGACGA	-0.1379 ± 0.00041
CATATAGG	0.145 ± 0.0097
GCCAGAGC	-0.206 ± 0.099
GTCTCGTA	-0.016 ± 0.023
GAACATAA	0.0635 ± 0.079
CACCGATA	-0.0537 ± 0.018
ATTACTGA	0.103 ± 0.074
AGGTTTAC	-0.222 ± 0.071
ATAATCTA	0.141 ± 0.07

Sequence	PBM 8-mer E-score
CTTAATGC	0.25 ± 0.014
CCCCCAAC	-0.253 ± 0.01
ATAAAAAT	0.16 ± 0.044
GGATTGCC	-0.202 ± 0.012
ATCACGTC	0.0413 ± 0.035
CCCCGCCC	0.295 ± 0.048
AGGTATCA	0.238 ± 0.043
AAAAATTA	0.116 ± 0.052
AACGTGCA	0.149 ± 0.025
CTTCGGAA	-0.0272 ± 0.017
CGACTCCC	-0.0206 ± 0.024
GGGAGTTA	0.245 ± 0.029
CGCGACTC	0.0134 ± 0.05
AATTATTG	0.196 ± 0.015
ATTAATCC	0.0916 ± 0.0058
TACGCTAA	0.218 ± 0.0075
CGTATGCC	-0.0525 ± 0.034
GATGGCTA	0.03 ± 0.092
CAATAATC	0.0969 ± 0.081
AACAGTAC	0.0773 ± 0.0098
AAGTACTT	0.109 ± 0.032
AAGTCGAC	0.0839 ± 0.081
CGTTTCAA	-0.171 ± 0.036
ACGCTACA	0.161 ± 0.04
CGCCAGCA	-0.199 ± 0.1

Sequence	PBM 8-mer E-score
GACTCAGC	-0.176 ± 0.036
CCACAACA	-0.0195 ± 0.008
CATCCAAC	0.124 ± 0.056
AAACAGAA	0.168 ± 0.015
CTCTTGGA	-0.112 ± 0.014
ACTCTAGC	-0.0888 ± 0.0064
CGGATAAC	-0.215 ± 0.003
AATTAGTA	0.268 ± 0.0095
CTTAAATA	0.139 ± 0.098
AACCACGT	0.288 ± 0.032
ATATAAAG	0.21 ± 0.017
GTTGTATA	0.167 ± 0.024
ATTCGTCA	0.0337 ± 0.012
AGATGTAG	0.167 ± 0.023
CGCTTTAG	0.0627 ± 0.011
ATGCAGTA	0.0482 ± 0.088
CCCAATTC	0.246 ± 0.083
ATTTGGGG	0.253 ± 0.052
CACATAAC	0.0249 ± 0.13
GTATAAAA	0.278 ± 0.035
ATATATCC	0.285 ± 0.096
CTTAAGTC	-0.0675 ± 0.033
CATATTGG	0.251 ± 0.0054
AATAAAAC	0.223 ± 0.072
GGGGGAAA	-0.0158 ± 0.089

Sequence	PBM 8-mer E-score
ATTTCGTG	0.166 ± 0.031
CCTCTTAG	-0.00532 ± 0.11
ACCAATTC	-0.0718 ± 0.0024
CGCAAATC	-0.0745 ± 0.17
ACTTGATG	0.0152 ± 0.0016
CACGGCTA	-0.249 ± 0.073
CGTCGCGA	0.00718 ± 0.059
ACGCATGC	0.277 ± 0.06
ATTCGAGA	0.239 ± 0.052
GAATGCTA	-0.14 ± 0.023
CAAATGAG	0.0988 ± 0.053
AACTCATG	0.176 ± 0.077
GAATATTC	0.189 ± 0.064
CACGTGGC	0.357 ± 0.064
ACGCACGA	0.0583 ± 0.035
CGTGACTA	0.0126 ± 0.018
AACACTCC	-0.151 ± 0.012
ACTTTATC	-0.0354 ± 0.037
AGCGTGTG	0.146 ± 0.035
TCCCCAAA	0.256 ± 0.079
AAGCATGT	0.208 ± 0.059
AACATAAT	0.285 ± 0.053
